MITF inh: MITF inhibitors, primary screen, biochemical, AlphaScreen, human; Microphthalmia-associated transcription factor (Homo sapiens), O75030; AlphaScreen MITF homodimerization, bead proximity signal; inhibition, % at 2.6 µM; hit rate 0.91% among 650,000; in the data active means inhibition above about 50%
GPR151 activ: activators of human GPR151, primary screen, cell-based, PathHunter beta-arrestin, luminescence; G-protein coupled receptor 151 (Homo sapiens), Q8TDV0; PathHunter beta-arrestin GPR151 cells; activation, % at 11.2 µM; hit rate 1% among 650,000; AID 1508602, 2020; in the data active means activation above about 4.9%
Target sequence (Q8TDV0 whole entry, looked up): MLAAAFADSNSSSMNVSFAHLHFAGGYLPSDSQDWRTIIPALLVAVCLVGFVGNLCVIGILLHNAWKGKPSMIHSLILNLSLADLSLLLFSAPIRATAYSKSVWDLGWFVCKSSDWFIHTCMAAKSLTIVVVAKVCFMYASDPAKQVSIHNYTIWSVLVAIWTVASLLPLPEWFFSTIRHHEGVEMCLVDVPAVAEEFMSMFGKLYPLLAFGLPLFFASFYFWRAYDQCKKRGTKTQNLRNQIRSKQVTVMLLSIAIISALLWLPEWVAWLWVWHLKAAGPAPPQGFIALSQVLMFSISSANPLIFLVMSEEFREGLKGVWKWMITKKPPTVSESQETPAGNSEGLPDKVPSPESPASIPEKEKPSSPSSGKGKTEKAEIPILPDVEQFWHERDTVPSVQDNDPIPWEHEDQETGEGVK
FBW7 act: FBW7 E3 ligase activators, primary screen, biochemical, AlphaScreen, human | F-box/WD repeat-containing protein 7 (Homo sapiens), Q969H0 | AlphaScreen FBW7–phospho-cyclin E peptide binding, activator screen | normalized activity (activation), % at 26.1 µM | hit rate 0.13% among 650,000; in the data active means normalized activity above about 1.9%;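 further: purified mutant Fbw7 with reduced substrate affinity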
TEAD-YAP inh: TEAD-YAP interaction inhibition, primary screen, TEAD-YAP interaction inhibitor project, luminescence, HEK-TIYL cells; inhibition, % at 9.12 µM; TEAD-Gal4/YAP UAS-luciferase luminescence; hit rate 1.4% among 640,000; in the data active means inhibition above about 32%
GPR151 conf act: GPR151 activators, triplicate retest, confirmation, cell-based, PathHunter beta-arrestin, luminescence; shares compounds with GPR151 activ; GPR151 PathHunter beta-arrestin cells, 90 min; % of EA-reagent control over plate median; activation, % at 11.2 µM; 6,700 tested, under 10 active; AID 1508609, 2020;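 active means mean percent activation across replicates above the confirmation screen cutoff of 4.91%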
GPR119 ag: GPR119 activators in beta-arrestin cells, counter-screen for GPR151 activator project, cell-based, PathHunter beta-arrestin, luminescence, triplicate; shares compounds with GPR151 activ; 90 min; 0 = compound-well median, 100 = enzyme-acceptor control; activation, % at 11.2 µM; hit rate 0.3% among 6,700; AID 1508611, 2020;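 active means mean percent activation in the counterscreen above 29.09%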;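 further: counterscreen on off-target GPR119 to flag nonselective hits from the GPR151 activator screen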
Numbers stand for hits; 0 = inactive; - = not tested or not shown; ! = a repeat was not active. A selection: hits, their analogues and other compounds. The true share with any hit is near 3.5%.

SMILES | MITF inh | GPR151 activ | FBW7 act | TEAD-YAP inh | GPR151 conf act | GPR119 ag
COc1cccc(/C=N/NC(=O)c2ccc(O)cc2)c1O | 0 | 0 | 0 | 0 | - | -
O=C(O)CCC(=O)Nc1cccc(-c2nnc(-c3ccccc3)o2)c1 | 0 | 5.0 | 0 | 0 | 0 | 0
CCC(C)N(C)C(=O)c1cc2ccccc2c(-c2ccccc2Cl)n1 (stereo not drawn) | 0 | 5.4! | 0 | 0 | 0 | 0
O=C(O)c1cccc(S(=O)(=O)Nc2ccc(O)c(Cl)c2)c1 | 0 | 0 | 0 | 0 | - | -
c1ccc(Oc2ccc(-c3cnc4ccc(NC5CCOCC5)nn34)cc2)cc1 | 0 | 0 | 0 | 0 | - | -
COc1ccc(CNC(=O)c2c(Cl)cccc2Cl)cc1 | 0 | 5.7 | 0 | 0 | 0 | 0
CCOc1ccccc1Nc1nnc(SCc2cc(C(C)=O)ccc2OC)s1 | 0 | 0 | 0 | 0 | - | -
Nc1ccccc1SC1=CS(=O)(=O)c2ccccc21 | 0 | 0 | 0 | 0 | - | -
Cc1ccc(OC(=O)c2ccc(N3C(=O)c4cccc([N+](=O)[O-])c4C3=O)cc2)cc1C | 0 | 5.9 | 0 | 0 | 0 | 0
Cc1ccc(C(=O)CCC(=O)OCC(=O)Nc2ccccc2C#N)cc1 | 0 | 0 | 0 | 0 | - | -
CC(O)c1nc2ccccc2n1CCOc1ccccc1F (stereo not drawn) | 0 | 5.1 | 0 | 0 | 0 | 0
NC(=O)C1(N2CCCCC2)CCN(C(=O)NC2CCCCC2)CC1 | 0 | 5.4 | 0 | 0 | 0 | 0
N#CCSc1nc2ccccc2c(=O)n1Cc1ccc2c(c1)OCO2 | 0 | 5.1 | 0 | 0 | 0 | 0
CN(Cc1c(F)cccc1Cl)C(=O)CSc1nnc(N)s1 | 0 | 0 | 0 | 0 | - | -
CN(C)c1ccc(NC2CC(=O)N(c3ccc(F)cc3)C2=O)cc1 (stereo not drawn) | 0 | 0 | 0 | 0 | - | -
COc1ccc(OC(=O)COc2ccccc2Cl)cc1 | 0 | 7.8 | 0 | 0 | 0 | 0
C/C(=N\NC(=O)c1ccc(F)cc1)c1ccccc1 | 0 | 5.4 | 0 | 0 | 0 | 0
O=C(NCCO)C(=O)NCC(c1ccco1)S(=O)(=O)c1ccc(Cl)cc1 (stereo not drawn) | 0 | 0 | 0 | 0 | - | -
COc1cccc(CN2CCCCC2)c1 | 0 | 0 | 0 | 0 | - | -
CC(c1ccccc1)C1CC(=O)N(Cc2ccccc2)C1=O (stereo not drawn) | 0 | 22 | 0 | 0 | 0 | 0
COc1ccc(-c2csc(Nc3ccccc3)n2)cc1F | 0 | 6.5 | 0 | 0 | 0 | 0
CCCCC(Sc1nc2ccccc2c2nc(-c3ccccc3OC)nn12)C(=O)OCC (stereo not drawn) | 0 | 5.4 | 0 | 0 | 0 | 0
O=C(Nc1sc2c(c1C(=O)NCCc1ccccc1)CCCC2)c1ccccc1F | 0 | 0 | 0 | 0 | - | -
CCOc1ccc(N2CCN(CCNC(=O)Nc3cccc(Cl)c3)CC2)cc1 | 0 | 5.5 | 0 | 0 | 0 | 0
CC(c1ccccc1)c1ccc(O)c(O)c1 (stereo not drawn) | 0 | 0 | 0 | 0 | - | -
SMILES | MITF inh | GPR151 activ | FBW7 act | TEAD-YAP inh | GPR151 conf act | GPR119 ag
Cn1c(SCC(N)=O)nnc1-c1ccc2c(c1)OCO2 | 0 | 9.6 | 0 | 0 | 0 | 0
O=C(N/N=C\c1cc(Br)c(O)c(O)c1Br)c1ccccc1O | 0 | 0 | 0 | 0 | - | -
CCOC(=O)CNc1c(-c2ccc(OC)c(O)c2)nc2ccc(C)cn12 | 0 | 5.5 | 0 | 0 | 0 | 0
COC(=O)C1=C(C)NC(=O)/C1=C\c1cc(C)n(-c2ccc(C)c(Cl)c2)c1C | 0 | 0 | 0 | 0 | - | -
CCCNC(=O)c1ccc2nc(-c3ccc(OC)cc3)sc2c1 | 0 | 11.4 | 0 | 0 | 0 | 0
Cc1ccc(NC(=O)c2ccc(OCC(=O)Nc3ccccc3)cc2)cc1 | 0 | 0 | 0 | 0 | - | -
O=C(c1ccccc1NS(=O)(=O)c1ccc(Br)s1)N1CCCC1 | 0 | 5.0 | 0 | 0 | 0 | 0
COc1ccc(Cl)cc1C(=O)Nc1c2c(nn1-c1ccccc1C)CS(=O)(=O)C2 | 0 | 0 | 0 | 0 | - | -
Cc1nc2sccn2c1-c1csc(Nc2ccc(N)cc2)n1 | 0 | 0 | 0 | 0 | - | -
COC(=O)c1ccc(C(=O)Nc2nnc(-c3ccc4c(c3)CCCC4)o2)cc1 | 0 | 6.0 | 0 | 0 | 0 | 0
CC1CCC(C(C)C)C(OC(=O)CSc2cccc[n+]2[O-])C1 (stereo not drawn) | 0 | 4.9 | 0 | 0 | 0 | 0
CCCS(=O)(=O)c1ncc(Cl)c(C(=O)Nc2cccc(C)c2)n1 | 0 | 7.4 | 0 | 0 | 0 | 0
CN(Cc1nc2ccccc2s1)C(=O)CCl | 0 | 0 | 0 | 0 | - | -
CC(C)(C)Cc1nnc(NC(=O)c2ccccc2[N+](=O)[O-])s1 | 0 | 13 | 0 | 0 | 0 | 0
O=[N+]([O-])c1ccc(N2CCCCC2)cc1N1CCc2ccccc2C1 | 0 | 0 | 0 | 0 | - | -
CCOC(=O)C1C(=O)C=C(c2ccc(C)cc2)CC1c1ccccc1OCC (stereo not drawn) | 0 | 5.3 | 0 | 0 | 0 | 0
CC[C@H](Cn1nnn(-c2ccccc2)c1=O)NC(=O)c1cnccn1 | 0 | 0 | 0 | 0 | - | -
Cc1ccc(Nc2ncnc(N)c2[N+](=O)[O-])cc1Cl | 0 | 9.1 | 0 | 0 | 0 | 0
Cc1ccc2[nH]c3c(c2c1)CCCC3NCc1ccc(F)cc1 (stereo not drawn) | 0 | 14 | 0 | 49 | 0 | 0
CCn1c2ccccc2c2cc(CN3CCN(S(=O)(=O)c4ccc(F)cc4)CC3)ccc21 | 0 | 0 | 0 | 0 | - | -
COC1=C(OC)C(=O)C(C/C=C(\C)CC/C=C(\C)CC/C=C(\C)CC/C=C(/C)CC/C=C(\C)CC/C=C(\C)CC/C=C(\C)CC/C=C(\C)CC/C=C(\C)CCC=C(C)C)=C(C)C1=O | 0 | 0 | 0 | 0 | - | -
O=C(CCCc1ccccc1)Nc1cccc(N2CCC(NC3CCOCC3)CC2)c1 | 0 | 0 | 0 | 0 | - | -
O=C1OC(c2ccc(Cl)c([N+](=O)[O-])c2)=N/C1=C/c1cccc(Cl)c1 | 0 | 0 | 0 | 0 | - | -
CCCCCn1c(SCc2ccccn2)nc2cc(C(=O)N3CCN(c4ccccc4)CC3)ccc2c1=O | 0 | 5.1 | 0 | 0 | 0 | 0
Nc1ccccc1SC(c1ccccc1)C(O)C(=O)O (stereo not drawn) | 0 | 0 | 0 | 0 | - | -
O=C(Cn1ncn2nc(-c3cccs3)cc2c1=O)NCc1ccccc1 | 0 | 0 | 0 | 0 | - | -
O=c1[nH]c(O)c(C=Nc2ccc(Cl)cc2)c(=O)[nH]1 | 0 | 0 | 0 | 0 | - | -
